These results are taken from PubChem BioAssay (EPA / NIEHS).

Records with an inconclusive call do not appear. Activity calls are given as the source filed them. How the source made its calls, unless noted: active means hit-call score of the fitted dose curve at least 0.9, where 1 is the maximum; inactive means score below 0.9.

The target of assay [1] is Retinoic acid receptor RXR-alpha (Homo sapiens) (UniProt P19793). Description: ATG_RXRa_TRANS: Attagene TRANS-FACTORIAL HepG2 Assay for human Retinoid X Receptor alpha (RXRa) (AID 2283012; active means hit-call score of the fitted dose curve at least 0.9, where 1 is the maximum). Put shortly:
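Cells (HepG2) carried transiently transfected GAL4-responsive reporter units. Following a 24 h chemical incubation, reporter mRNA induction was read via RT-PCR fragment analysis; DMSO served as negative control and baseline.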

For assay [2], the target named is human Thyroid Receptor alpha (THRa1), THRA (gene 7067) (UniProt P10827). Kind of assay: ATG_THRa1_TRANS: Attagene TRANS-FACTORIAL HepG2 Assay for human Thyroid Receptor alpha (THRa1) (AID 2283014; active means hit-call score of the fitted dose curve at least 0.9, where 1 is the maximum). Put shortly:
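Measured here is mRNA from a GAL4-UAS reporter in transfected HepG2 cells carrying a Gal4-fused receptor, 24 h post-dose. DMSO served as negative control and baseline.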

Read-out in assay [3]: E-selectin (Homo sapiens) (UniProt P16581)
Description: BSK_3C_Eselectin: BioMAP Diversity Plus: 3C Assay for Eselectin Biomarker Activity (AID 2283015).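 Further: cell surface E-selectin protein quantified by ELISA 24 h after dosing.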 As to conditions: primary human endothelial cells (HUVEC); actives raise or lower the signal. The method, boiled down:
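Endpoint derived by bidirectional fitting against DMSO vehicle; signal is ELISA-detected E-selectin from primary HUVEC at 24 h post-dosing, with parallel SRB staining (0.1% SRB, 560 nm) flagging cytotoxicity.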

Read-out in assay [4]: Interleukin-1 alpha (IL1a), IL1A (gene 3552)
Description: BSK_BE3C_IL1a: BioMAP Diversity Plus: BE3C Assay for Interleukin-1 alpha (IL1a) Biomarker Activity (AID 2283016). The conditions noted are these: primary human bronchial epithelial cells; actives raise or lower the signal. The method, boiled down: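 Cultures of primary human bronchial epithelial cells receive test chemical. After 24 h, IL-1a is quantified by ELISA, while parallel wells are fixed in TCA and SRB-stained for total protein. Changes in either direction are fitted relative to DMSO.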

Read-out in assay [5]: Monocyte Chemoattractant Protein-1 (MCP1), CCL2 (gene 6347)
Kind of assay: BSK_3C_MCP1: BioMAP Diversity Plus: 3C Assay for Monocyte Chemoattractant Protein-1 (MCP1) Biomarker Activity (AID 2283017). As to conditions: primary human endothelial cells (HUVEC); actives raise or lower the signal. The method, boiled down:
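Using human vascular primary endothelium, researchers measured MCP-1 by ELISA 24 h after treatment, with DMSO serving as negative control for bidirectional fitting.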

Read-out in assay [6]: Monocyte Chemoattractant Protein-1 (MCP1), CCL2 (gene 6347)
Kind of assay: BSK_4H_MCP1: BioMAP Diversity Plus: 4H Assay for Monocyte Chemoattractant Protein-1 (MCP1) Biomarker Activity (AID 2283018). The conditions noted are these: primary human endothelial cells (HUVEC); actives raise or lower the signal. The method, boiled down:
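Readout: MCP-1 ELISA on compound-treated HUVEC, sampled 24 h post-dosing. Baseline and negative control DMSO; bidirectional fit. Overt toxicity checked alongside by sulforhodamine B protein staining at time of biomarker measurement.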

Read-out in assay [7]: Human Leukocyte Antigen - DR isotype (HLADR), HLA-DRA (gene 3122)
Description: BSK_3C_HLADR: BioMAP Diversity Plus: 3C Assay for Human Leukocyte Antigen - DR isotype (HLADR) Biomarker Activity (AID 2283019).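 Further: ELISA of cell-surface HLA-DR on HUVEC 24 h after dosing.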 The conditions noted are these: primary human endothelial cells (HUVEC); actives raise or lower the signal. Put shortly:
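Compound added to primary HUVEC cultures, 24 h incubation, then HLA-DR determined by ELISA; endpoint derived by bidirectional fitting relative to DMSO negative control.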

Read-out in assay [8]: Interleukin-8 (IL8), CXCL8 (gene 3576)
Description: BSK_3C_IL8: BioMAP Diversity Plus: 3C Assay for Interleukin-8 (IL8) Biomarker Activity (AID 2283020). The conditions noted are these: primary human endothelial cells (HUVEC); actives raise or lower the signal. Put shortly:
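Human vascular endothelial cells (umbilical vein) in the 3C system; IL-8 level detected by ELISA at 24 h post-dose, with DMSO as baseline.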

Read-out in assay [9]: Monokine induced gamma interferon (MIG), CXCL9 (gene 4283)
Kind of assay: BSK_3C_MIG: BioMAP Diversity Plus: 3C Assay for Monokine induced gamma interferon (MIG) Biomarker Activity (AID 2283021). The conditions noted are these: primary human endothelial cells (HUVEC); actives raise or lower the signal. Put shortly:
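After 24 h of treatment, human umbilical vein endothelial cultures (3C system) had their MIG biomarker level determined by ELISA, with DMSO serving as negative control.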

The target in assay [10] is human Vitamin D Receptor (VDR), VDR (gene 7421) (UniProt P11473). Kind of assay: ATG_VDR_TRANS: Attagene TRANS-FACTORIAL HepG2 Assay for human Vitamin D Receptor (VDR) (AID 2283022; active means hit-call score of the fitted dose curve at least 0.9, where 1 is the maximum). The method, boiled down:
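Multiplexed TRANS reporter in HepG2; 24 h treatment; reporter mRNA by RT-PCR plus capillary electrophoresis; upregulation scored relative to DMSO.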

Assay [11] is described as follows: BSK_3C_SRB: Viability Assessment in the BioMAP Diversity Plus: 3C Assay (AID 2283023).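 Further: cells read 24 h after compound dosing; fitted both ways against DMSO so a hit may be signal rise or drop.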 The conditions noted are these: primary human endothelial cells (HUVEC). The method, boiled down:
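Overt cytotoxicity is gauged in parallel confluent HUVEC cultures by SRB total-protein staining at the time of biomarker measurement, 24 h after dosing. Gain or loss of signal is fitted versus DMSO.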

Read-out in assay [12]: Matrix Metallopeptidase 1 (MMP1), MMP1 (gene 4312)
Description: BSK_BE3C_MMP1: BioMAP Diversity Plus: BE3C Assay for Matrix Metallopeptidase 1 (MMP1) Biomarker Activity (AID 2283024). As to conditions: primary human bronchial epithelial cells; actives raise or lower the signal. Put shortly: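 Dose cells, wait 24 h, run MMP1 ELISA; cells are human bronchial epithelial primaries. Both increases and decreases relative to DMSO counted.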

A short description of assay [13]: BSK_3C_Vis: BioMAP Diversity Plus: 3C Assay for Morphology Visualization (AID 2283025).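 Further: fitted both ways so gain or loss versus DMSO counts.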 The conditions noted are these: primary human endothelial cells (HUVEC). The method, boiled down: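 Endothelial cells from human umbilical vein were treated with test chemicals for 24 h and inspected by light microscopy for changes in cell conformation.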
Read-out in assay [14]: Pselectin, SELP (gene 6403)
Kind of assay: BSK_4H_Pselectin: BioMAP Diversity Plus: 4H Assay for Pselectin Biomarker Activity (AID 2283026). As to conditions: primary human endothelial cells (HUVEC); actives raise or lower the signal. The method, boiled down: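 Human vascular endothelium from umbilical vein; P-selectin measured by ELISA at 24 h post-dose, with cytotoxicity checked by sulforhodamine B total-protein staining in parallel cultures (0.1% SRB after 10% TCA fixation, read at 560 nm).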

The nature of assay [15]: BSK_BE3C_SRB: Viability Assessment in the BioMAP Diversity Plus: BE3C Assay (AID 2283028).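 Further: measured 24 h after chemical dosing.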 The conditions noted are these: primary human bronchial epithelial cells. The method, boiled down: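 SRB total-protein staining (0.1%, after TCA fixation) of chemically dosed human bronchial epithelial primary cells at 24 h; DMSO serves as the negative control for bidirectional curve fitting.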

Read-out in assay [16]: Thrombomodulin, THBD (gene 7056)
Kind of assay: BSK_3C_Thrombomodulin: BioMAP Diversity Plus: 3C Assay for Thrombomodulin Biomarker Activity (AID 2283029). The conditions noted are these: primary human endothelial cells (HUVEC); actives raise or lower the signal. The method, boiled down:
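Thrombomodulin ELISA, human primary HUVEC, 24 h post-dose; data fitted in both directions relative to DMSO.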

Read-out in assay [17]: Urokinase-type plasminogen activator receptor (uPAR), PLAUR (gene 5329)
Kind of assay: BSK_4H_uPAR: BioMAP Diversity Plus: 4H Assay for Urokinase-type plasminogen activator receptor (uPAR) Biomarker Activity (AID 2283030). As to conditions: primary human endothelial cells (HUVEC); actives raise or lower the signal. The method, boiled down:
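Endpoint derived via bidirectional curve fitting against DMSO baseline; readout was ELISA detection of uPAR on umbilical vein endothelial cells at 24 h post-treatment, with SRB-stained parallel cultures assessing cytotoxicity.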

The target in assay [18] is human Retinoid X Receptor beta (RXRb), RXRB (gene 6257) (UniProt P28702). Description: ATG_RXRb_TRANS: Attagene TRANS-FACTORIAL HepG2 Assay for human Retinoid X Receptor beta (RXRb) (AID 2283013; active means hit-call score of the fitted dose curve at least 0.9, where 1 is the maximum). Put shortly:
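Multiplexed TRANS reporter assay in HepG2; 24 h dosing; reporter mRNA by RT-PCR/CE fluorescence; gain-of-signal relative to DMSO.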

Sequence of E-selectin (Homo sapiens) (P16581 whole entry, looked up): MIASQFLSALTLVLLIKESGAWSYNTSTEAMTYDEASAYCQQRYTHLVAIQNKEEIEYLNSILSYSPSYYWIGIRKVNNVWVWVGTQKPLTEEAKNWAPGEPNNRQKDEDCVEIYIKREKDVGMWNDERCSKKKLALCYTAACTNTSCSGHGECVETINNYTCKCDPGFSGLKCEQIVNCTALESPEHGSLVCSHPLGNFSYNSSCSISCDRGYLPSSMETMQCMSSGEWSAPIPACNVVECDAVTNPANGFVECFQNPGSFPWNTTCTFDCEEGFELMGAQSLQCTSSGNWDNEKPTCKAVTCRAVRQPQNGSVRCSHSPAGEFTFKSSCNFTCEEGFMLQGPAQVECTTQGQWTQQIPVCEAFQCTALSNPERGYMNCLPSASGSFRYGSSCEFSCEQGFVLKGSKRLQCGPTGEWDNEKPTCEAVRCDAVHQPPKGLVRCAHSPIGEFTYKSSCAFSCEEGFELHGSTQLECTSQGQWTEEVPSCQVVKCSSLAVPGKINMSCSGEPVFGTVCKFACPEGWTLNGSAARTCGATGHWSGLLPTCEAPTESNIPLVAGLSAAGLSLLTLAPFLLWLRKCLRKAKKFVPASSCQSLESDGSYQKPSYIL
Sequence of human Vitamin D Receptor (VDR), VDR (gene 7421) (P11473 whole entry, looked up): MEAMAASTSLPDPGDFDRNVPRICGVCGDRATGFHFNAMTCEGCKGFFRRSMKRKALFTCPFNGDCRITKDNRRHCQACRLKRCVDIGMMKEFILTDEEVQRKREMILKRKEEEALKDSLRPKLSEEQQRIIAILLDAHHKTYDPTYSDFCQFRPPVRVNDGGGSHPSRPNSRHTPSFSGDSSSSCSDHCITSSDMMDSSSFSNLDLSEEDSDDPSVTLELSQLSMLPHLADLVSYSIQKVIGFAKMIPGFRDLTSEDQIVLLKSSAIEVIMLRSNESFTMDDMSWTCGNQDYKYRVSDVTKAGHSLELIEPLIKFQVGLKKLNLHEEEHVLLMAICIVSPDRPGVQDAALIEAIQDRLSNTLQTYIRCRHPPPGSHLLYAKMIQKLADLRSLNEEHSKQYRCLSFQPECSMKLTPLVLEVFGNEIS
Sequence of human Retinoid X Receptor beta (RXRb), RXRB (gene 6257) (P28702 whole entry, looked up): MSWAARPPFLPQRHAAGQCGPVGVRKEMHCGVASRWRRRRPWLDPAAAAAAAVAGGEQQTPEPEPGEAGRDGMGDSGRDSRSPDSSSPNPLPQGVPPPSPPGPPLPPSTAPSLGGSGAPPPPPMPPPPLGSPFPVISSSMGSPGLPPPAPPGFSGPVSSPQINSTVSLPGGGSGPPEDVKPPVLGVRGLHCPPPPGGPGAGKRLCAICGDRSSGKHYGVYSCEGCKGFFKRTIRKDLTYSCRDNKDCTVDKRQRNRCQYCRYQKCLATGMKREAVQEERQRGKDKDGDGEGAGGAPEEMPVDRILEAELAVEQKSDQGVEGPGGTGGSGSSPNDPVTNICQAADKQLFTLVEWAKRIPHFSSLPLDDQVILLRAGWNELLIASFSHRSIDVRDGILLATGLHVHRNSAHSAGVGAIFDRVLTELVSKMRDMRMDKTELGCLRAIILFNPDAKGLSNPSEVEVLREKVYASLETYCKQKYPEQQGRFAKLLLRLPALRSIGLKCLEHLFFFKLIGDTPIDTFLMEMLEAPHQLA
Sequence of human Thyroid Receptor alpha (THRa1), THRA (gene 7067) (P10827 whole entry, looked up, the tested form may be a part): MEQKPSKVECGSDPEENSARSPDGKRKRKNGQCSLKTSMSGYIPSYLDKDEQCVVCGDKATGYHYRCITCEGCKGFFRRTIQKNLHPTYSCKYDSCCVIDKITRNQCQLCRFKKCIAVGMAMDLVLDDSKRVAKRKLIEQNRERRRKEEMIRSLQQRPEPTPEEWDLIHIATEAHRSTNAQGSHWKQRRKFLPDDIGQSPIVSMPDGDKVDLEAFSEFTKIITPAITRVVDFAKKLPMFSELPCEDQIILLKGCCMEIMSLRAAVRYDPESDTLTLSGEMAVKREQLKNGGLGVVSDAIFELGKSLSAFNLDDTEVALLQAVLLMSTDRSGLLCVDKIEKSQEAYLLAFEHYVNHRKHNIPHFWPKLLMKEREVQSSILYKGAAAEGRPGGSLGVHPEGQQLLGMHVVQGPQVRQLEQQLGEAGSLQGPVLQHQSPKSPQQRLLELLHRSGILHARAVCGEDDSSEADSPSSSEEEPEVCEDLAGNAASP
Sequence of Retinoic acid receptor RXR-alpha (Homo sapiens) (P19793 whole entry, looked up, the tested form may be a part): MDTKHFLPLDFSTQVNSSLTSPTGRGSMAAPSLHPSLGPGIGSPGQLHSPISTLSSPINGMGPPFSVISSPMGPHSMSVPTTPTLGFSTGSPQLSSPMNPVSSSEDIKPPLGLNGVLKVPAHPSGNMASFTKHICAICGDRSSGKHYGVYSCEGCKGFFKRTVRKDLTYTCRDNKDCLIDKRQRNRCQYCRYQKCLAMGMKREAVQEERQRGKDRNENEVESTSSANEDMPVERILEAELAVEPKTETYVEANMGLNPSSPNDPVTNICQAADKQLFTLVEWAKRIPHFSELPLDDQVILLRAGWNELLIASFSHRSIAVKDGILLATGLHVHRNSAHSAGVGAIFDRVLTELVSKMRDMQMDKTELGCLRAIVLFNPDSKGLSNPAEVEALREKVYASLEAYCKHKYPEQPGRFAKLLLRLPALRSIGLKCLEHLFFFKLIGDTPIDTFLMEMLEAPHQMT

In general, AC50 refers to the midpoint of the concentration-response curve, whichever way the signal moves. As to `CC(=O)OCC=C(C)CCC=C(C)CCC=C(C)C`, the compound was classed as inactive in [1], in assay [2], in assay [3], in [4], in [5] and in assay [7]. In addition, the result in assay [8], in assay [9], in [10], in assay [11], in assay [12] and in assay [13] was inactive. For the same compound, the outcome in assay [14], in assay [15], in assay [16] and in assay [17] was inactive. The AC50 in assay [6] is 3.97 µM (active).
With `CN1CCc2cccc3c2[C@H]1Cc1ccc(O)c(O)c1-3`, the compound was classed as inactive in assay [1], in assay [18] and in assay [10].
As for `CCCCCCCCCO`, the compound was called inactive in [1], in assay [18] and in [10].
With `CC(C)CCOC(=O)CC(C)C`, the compound was called inactive in [1] and in [10]. Moreover, in assay [18], the concentration at half-maximal activity (AC50) was 100 µM (active).
Take `CC(C)(C)c1cccc(O)c1`: the call in assay [1], in assay [3], in [4], in assay [5], in [6] and in [7] was inactive. Moreover, the result in assay [8], in assay [9], in assay [10], in [11], in [12] and in [13] was inactive. For the same compound, the result in assay [14], in assay [15], in [16] and in assay [17] was inactive.
Consider `CCCCN(CCCC)CCCCCCN(CCCC)CCCC`, for which the result in assay [2] and in assay [10] was inactive.
As for `C=C(C)C(=O)OCCN(C)C`, the compound was classed as inactive in assay [10].
As for `CCCCCCOc1ccc(O)cc1`, the result in assay [18] and in assay [10] was inactive.
As for `CC1=CC(O)CC(C)(C)C1` (configuration not stated), the outcome in assay [1] and in [10] was inactive.
On to `CCCCOCCOCCO`, for which the outcome in assay [2], in assay [3], in assay [4], in assay [5], in assay [6] and in assay [7] was inactive. The result in assay [8], in [9], in [11], in [12], in assay [13] and in assay [14] was inactive. In addition, the outcome in [15], in assay [16] and in assay [17] was inactive.
In the case of `CCOC(=O)C=Cc1ccccc1`, the compound was classed as inactive in assay [18], in assay [3], in [4], in assay [5], in [6] and in assay [7]. The result in assay [8], in [9], in assay [11], in assay [12], in assay [13] and in assay [14] was inactive. Further, the outcome in assay [15], in assay [16] and in assay [17] was inactive.
As for `C=C(C)C(=O)OCCC(F)(F)C(F)(F)C(F)(F)C(F)(F)C(F)(F)C(F)(F)C(F)(F)C(F)(F)F`, the result in [3], in [4], in [5], in assay [6], in [7] and in assay [8] was inactive. Also, the result in assay [9], in [11], in assay [12], in [14], in [15] and in [16] was inactive. The outcome in [17] was inactive.
